High-throughput results deposited in PubChem BioAssay by SRMLSC.
NADH enzymes = inhibition of NAD/NADH coupling enzymes, library profiling; hit rate 0.02% among 65,000; AID 774; coupled PK/LDH NADH assays, four targets; IC50, µM (top dose mostly 10 µM), for the others: at the top dose inhibition;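 active = single-dose screening hits from any of four coupled enzyme assays that gave an IC50 when retested across doses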;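 note: the DPM-DC format reads NADH fluorescence rather than 340 nm absorbance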
Spn PMK inh = inhibitors of Streptococcus pneumoniae phosphomevalonate kinase; hit rate 0.49% among 65,000; purified PMK, PK/LDH-coupled NADH absorbance 340 nm; inhibition, % at 10 µM;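 active = top-ranked compounds by inhibition in the single 10 µM screen, taking a fixed number of the strongest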;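 note: 0% = full reaction with DMSO carrier and 100% = background rate without enzyme reaction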
Abs 340nm = compounds absorbing at 340 nm; compound absorbance at 340 nm, fold over control; fold change at 10 µM; 65,000 tested, under 10 active;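 active = at 10 µM dose, initial 340 nm absorbance at least 2 fold that of control wells; inactive = change under 2 fold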;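 note: initial absorbance extrapolated from kinetic A340 decline of NADH oxidation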
Spn MK inh = S. pneumoniae mevalonate kinase inhibition | hit rate 0.48% among 65,000 | inhibition, % at 10 µM | purified MK, PK/LDH-coupled NADH absorbance 340 nm;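 active = ranked among the strongest by inhibition in the single 10 µM screen, a fixed top-ranked set picked for dose follow-up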
DPM-DC inhibit = blocks S. pneumoniae diphosphomevalonate decarboxylase; purified DPM-DC, PK/LDH coupled NADH fluorescence; AID 556; calls only at 10 µM; hit rate 0.49% among 65,000;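 active = the 320 compounds with the highest percent inhibition in the single-dose primary screen, excluding strongly autofluorescent ones, cut at about 32% in these data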;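 note: kinetic rate of NADH fluorescence loss reporting ADP formed by the decarboxylase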
Fluor 339 460 = intrinsic fluorescence of library compounds, ex339/em460 – biochemical, MLSMR library, data from DPM-DC assay, artefact control, profiling panel | AID 709 | fluorescence fold increase at 10 µM | hit rate 5.5% among 65,000 | compound autofluorescence, ex339/em460 nm, NADH buffer; stronger effect = higher value; 1 = no-compound wells, NADH background;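 active = at 10 µM, mean starting fluorescence two-fold or more over control wells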;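 note: signal is the first read of a kinetic run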
* hit, by the source's call; i = inactive; . = not tested or not shown; + = active, no number. An excerpt weighted towards active compounds, which were near 6.5% of everything screened.

SMILES | NADH enzymes | Spn PMK inh | Abs 340nm | Spn MK inh | DPM-DC inhibit | Fluor 339 460
C=CCn1c(N)c(C(=O)NCCC2=CCCCC2)sc1=S | 2.0% | 7.0 | 1.02 | 4.0 | i | 1.05
COc1cccc(Cn2c(N)c(C#N)c3nc4ccccc4nc32)c1OC | 6.0% | 8.0 | 1.01 | 4.0 | . | 3.43*
COc1ccccc1-n1cc(C(=O)NCC(=O)N2CCN(c3ccccn3)CC2)c2ccccc2c1=O | 1.0% | 0.0 | 1.02 | 4.0 | i | 1.17
N#Cc1nc(-c2cccs2)oc1N1CCN(Cc2ccccc2)CC1 | 4.0% | 4.0 | 1.13 | 4.0 | . | 3.8*
Cc1nn(-c2ccccn2)c2c1C(c1ccsc1)C1=C(CCCC1=O)N2 (stereo unspecified) | 5.0% | 9.0 | 1.11 | 0.0 | . | 4.9*
CCCCCCc1ccc(OCC(=O)O)cc1OCC(=O)O | 1.0% | 0.0 | 1.03 | 3.0 | i | 1.07
CCC(=O)Nc1cc2nn(-c3ccc(OC)cc3)nc2cc1C | 11.0% | 21.0 | 1.03 | 0.0 | . | 3.77*
CCC(=O)N1CCc2cc(S(=O)(=O)NC(CC(C)C)C(=O)N3CCc4ccccc43)ccc21 (stereo unspecified) | 4.0% | 11.0 | 1 | 1.0 | i | 1.01
O=C(O)c1cc(NCc2c(F)cccc2Cl)ccc1N1CCOCC1 | 6.0% | 4.0 | 1.01 | 5.0 | i | 1.9
CCN(CC(=O)Nc1ccccc1C(=O)OC)S(=O)(=O)c1ccccc1 | 6.0% | 6.0 | 1.03 | 4.0 | i | 1.11
N#Cc1nc(-c2cccs2)oc1NCc1ccccc1 | 2.0% | 4.0 | 1.1 | 0.0 | . | 2.38*
Cc1nc2ccccc2c2oc(C(=O)Nc3ccc4c(c3)OCCO4)cc12 | 11.0% | 7.0 | 1.04 | 14.0 | . | 2.13*
Cc1cc(N2CCN(C3CCCC3)CC2)n2c(nc3ccccc32)c1C#N | 2.0% | 8.0 | 1.01 | 9.0 | . | 2.46*
CC(C)(C)c1csc(NC(=O)c2cccs2)n1 | 2.0% | 0.0 | 1.09 | 5.0 | i | 1.17
COc1ccc2[nH]c(=O)c(CN(CC3CCCO3)C(=O)Nc3ccc(F)cc3)cc2c1 (stereo unspecified) | 4.0% | 4.0 | 1.01 | 9.0 | i | 2.33*
CCOc1ccc(S(=O)(=O)Nc2ccccc2C(=O)NCC2CCCO2)cc1 (stereo unspecified) | 7.0% | 8.0 | 1.04 | 5.0 | . | 2.14*
N#Cc1c(N2CCOCC2)nc(-c2ccco2)c2c1CCCC2 | 5.0% | 0.0 | 1.05 | 10.0 | . | 2.29*
O=C(Nc1ccc2c(c1)OCO2)C1CCN(S(=O)(=O)c2cccc3cccnc23)CC1 | 4.0% | 8.0 | 0.99 | 5.0 | i | 1.11
COc1cc2c(cc1OC)-c1cc(NC3CC3)nc(=O)n1CC2 | 8.0% | 10.0 | 1.14 | 10.0 | i | 1.72
O=C(Nc1nc2c(ccc3ccccc32)s1)c1ccco1 | 3.0% | 3.0 | 1.14 | 0.0 | i | 2.8*
Cc1ccc(NC(=O)CSc2nnc(Cn3cnc4ccccc43)o2)cc1 | 7.0% | 12.0 | 0.97 | 8.0 | i | 1.17
c1ccc2oc(-c3nn4c(Cn5cnc6ccccc65)nnc4s3)cc2c1 | 9.0% | 11.0 | 1.14 | 8.0 | i | 2.2*
Cc1cc(C#N)c(C)n1-c1cc(C(F)(F)F)ccc1N1CCOCC1 | 5.0% | 14.0 | 1 | 0.0 | i | 1.12
Clc1c(-c2nnc3n2CCC3)sc2ccccc12 | 36.0% | 3.0 | 1.29 | 8.0 | + | 1.26
CCCCCNC(=O)c1c(N)n(/N=C/c2ccco2)c2nc3ccccc3nc12 | 4.0% | 8.0 | 1 | 5.0 | i | 1.51
SMILES | NADH enzymes | Spn PMK inh | Abs 340nm | Spn MK inh | DPM-DC inhibit | Fluor 339 460
COC(=O)c1[nH]c2ccc(C)cc2c1NC(=O)CCN1CCN(Cc2ccc3c(c2)OCO3)CC1 | 8.0% | 2.0 | 1.01 | 12.0 | i | 2.27*
C#CCn1c(=NC(=O)CSCC(=O)N2CCOCC2)sc2ccccc21 | 0.0% | 0.0 | 1.07 | 0.0 | i | 1.08
CC(C)(C)n1nnnc1C(c1cc2cc3c(cc2[nH]c1=O)OCCO3)N1CCSCC1 (stereo unspecified) | 0.0% | 0.0 | 1.06 | 0.0 | . | 3.31*
COc1ccc(C2C=C(c3ccc(C)cc3)Nc3ncnn32)cc1 (stereo unspecified) | 5.0% | 7.0 | 1.05 | 2.0 | . | 2.35*
CCC(C)Sc1nc2c(c(=O)[nH]c(=O)n2C)n1Cc1ccccc1Cl (stereo unspecified) | 2.0% | 0.0 | 1.05 | 5.0 | i | 1.05
CCc1cc2c(CN3CCN(CCO)CC3)cc(=O)oc2cc1O | 6.0% | 9.0 | 1.01 | 6.0 | . | 2.91*
CNc1oc(-c2cccc3ccccc23)nc1C#N | 7.0% | 7.0 | 1.06 | 6.0 | . | 3.72*
O=C(CN1CCOCC1)OCCCC1CCCCC1 | 7.0% | 9.0 | 1.02 | 11.0 | i | 1.09
O=C(O)c1c(-c2ccccc2)c2oc3ccccc3c2[nH]c1=O | 21.0% | 12.0 | 1.12 | 17.0 | + | 3.58*
O=c1[nH]c2ccccc2nc1-c1cccs1 | 6.0% | 11.0 | 1.05 | 0.0 | . | 4.89*
CCOCCOC(=O)C1=C(C)NC2=C(C(=O)CC(c3cccs3)C2)C1c1ccsc1 (stereo unspecified) | 2.0% | 0.0 | 1.07 | 4.0 | . | 2.14*
Cc1nc2[nH]c(=O)c3c(n2n1)NC1=C(C(=O)CC(C)(C)C1)C3c1ccc(F)cc1 (stereo unspecified) | 5.0% | 8.0 | 1.08 | 1.0 | . | 3.78*
NC(N)=NC(=O)c1nc(Cl)c(N)nc1N | 8.0% | 11.0 | 1.03 | 11.0 | i | 2.04*
COc1ccc(NC(=O)CNS(=O)(=O)c2cccc3nonc23)c(OC)c1 | 2.0% | 2.0 | 1.06 | 5.0 | i | 1.07
COC(=O)c1cc(-c2c(C)oc3cc(O)ccc3c2=O)c(C)o1 | 7.0% | 19.0 | 1.04 | 16.0 | . | 2.44*
NC(=O)c1ccccc1N=Cc1ccccn1 | 7.0% | 10.0 | 1.03 | 3.0 | . | 5.05*
COc1nc(-c2ccc(Cl)cc2)ccc1-c1noc(-c2ccncc2)n1 | 7.0% | 11.0 | 1 | 13.0 | i | 2.75*
CCc1ccccc1OCc1nnc(N)s1 | 2.0% | 0.0 | 1.06 | 5.0 | i | 1.07
O=C(NCC1CCCO1)C1CC(=O)N(C2CCCCCC2)C1 (stereo unspecified) | 9.0% | 27.0* | 1 | 0.0 | i | 1.04
CCC(C)c1ccc(O)c(NC(=O)c2cncc(Br)c2)c1 (stereo unspecified) | 3.0% | 4.0 | 0.99 | 6.0 | i | 1.03
Cc1ccc(NC(=O)c2ccccc2O)cc1 | 2.0% | 0.0 | 1.02 | 0.0 | i | 1.34
COc1cc(C(=O)N2CCN(c3ncnc4sc(C)c(C)c34)CC2)cc(OC)c1OC | 4.0% | 9.0 | 1.03 | 4.0 | i | 1.12
O=C(NCCCN1CCOCC1)c1cc(-c2cccs2)on1 | 8.0% | 6.0 | 0.99 | 18.0 | i | 1.1
COCCNC(=O)c1c(N)sc2c1CCCC2 | 11.0% | 12.0 | 1.03 | 2.0 | i | 2.12*
CCOC(=O)c1cnc(-n2nc(C)cc2C)nc1NC1CCCCC1 | 6.0% | 10.0 | 1.02 | 8.0 | i | 2.05*
CCCSc1nc(N2CCCC2)c2c(c1C#N)CC(C)(C)OC2 | 1.0% | 1.0 | 1.07 | 1.0 | i | 1.18
